Experimental data from PubChem BioAssay AID493170 (National Center for Advancing Translational Sciences (NCATS), 2011).
Records with an inconclusive call do not appear. Entries that show only a call come without a potency. Calls of active or inactive are those of the source. Calls come from the whole dose curve; as a rule, active = well fitted inhibition curve with a large enough effect; inconclusive = small, poorly fitted or top-dose-only effect, or effect the other way; inactive = flat fitted curve, though single readings scatter.

Target: Ubiquitin carboxyl-terminal hydrolase 2 (Homo sapiens) (UniProt O75604)
Test: Ub-rhodamine 110 based assay for inhibitors Ubiquitin-specific Protease USP2a; note: nearly all actives have a fitted effect of over 50% in size
Outline: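 Kinetic fluorescence (485/531 nm) read each minute over 7 min after adding Ub-Rhod110 (150 nM final) to USP2a (5 nM final). The enzyme had 30 min RT exposure to compounds beforehand in Tris pH 8.0 buffer with CaCl2, CHAPS and beta-ME.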
Potency is the fitted concentration of half-maximal effect.

Ubiquitin carboxyl-terminal hydrolase 2 (Homo sapiens), sequence (O75604 whole entry, looked up): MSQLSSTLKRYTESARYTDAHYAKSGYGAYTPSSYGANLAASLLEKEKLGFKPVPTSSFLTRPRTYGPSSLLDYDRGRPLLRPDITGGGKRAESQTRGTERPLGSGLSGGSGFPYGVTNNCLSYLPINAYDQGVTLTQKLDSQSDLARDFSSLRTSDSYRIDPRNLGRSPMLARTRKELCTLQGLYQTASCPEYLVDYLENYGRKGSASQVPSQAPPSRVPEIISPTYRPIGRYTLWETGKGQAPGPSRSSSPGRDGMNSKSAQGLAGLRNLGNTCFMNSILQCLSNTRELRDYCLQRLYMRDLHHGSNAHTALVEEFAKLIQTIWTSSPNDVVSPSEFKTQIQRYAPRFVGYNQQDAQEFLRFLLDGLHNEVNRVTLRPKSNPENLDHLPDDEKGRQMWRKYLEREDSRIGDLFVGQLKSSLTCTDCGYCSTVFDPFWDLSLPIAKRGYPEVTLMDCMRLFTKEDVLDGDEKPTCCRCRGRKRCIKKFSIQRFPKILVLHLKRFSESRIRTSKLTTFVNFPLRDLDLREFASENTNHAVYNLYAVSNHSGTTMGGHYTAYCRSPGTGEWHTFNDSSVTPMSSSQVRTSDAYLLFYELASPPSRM

Row | Structure (SMILES) | Potency
1 | CCOc1ccc(NC(=O)N(CCCN2CCOCC2)Cc2cccnc2)cc1 | inactive
2 | O=C1CC(Nc2ccc(N3CCOCC3)cc2)C(=O)N1c1cccc(C(F)(F)F)c1 (configuration not stated) | inactive
3 | O=C1NC(=Nc2ccccc2)S/C1=C\C=C\c1ccco1 | 5.62 µM (active)
4 | O=C(COc1ccccc1)N1CCN(C(=O)Cc2ccccc2)CC1 | inactive
5 | Cc1ccc(-c2ccc(CCC(=O)O)n2NC(=O)c2cccs2)cc1 | inactive
6 | CC(CN1CCCCC1)OC(=O)c1ccc(Cl)cc1 (configuration not stated) | inactive
7 | CCC1=[N+](CC(=O)c2ccc(Br)cc2)CCn2c(C)ccc21 | inactive
8 | O=C(N/C(=C/c1cccnc1)C(=O)N1CCOCC1)c1ccco1 | inactive
9 | CCOC(=O)Nc1nnc(CCc2ccccc2)s1 | inactive
10 | CC1(C(=O)O)Sc2[nH]c(=O)sc2C2c3ccccc3OC(=O)C21 (configuration not stated) | inactive
11 | O=C(Nc1nc(-c2ccco2)c(-c2ccco2)s1)c1ccc(F)cc1F | 10 µM (active)
12 | CC1(C)Cc2c(C#N)c(N3CCN(C(=O)c4ccco4)CC3)nc(-c3ccco3)c2CS1 | 8.91 µM (active)
13 | O=[N+]([O-])c1cc(-c2ccc(/C=N\n3cnnc3)o2)cc([N+](=O)[O-])c1 | 11.2 µM (active)
14 | COc1cc2cc(CN(CCN3CCCC3)C(=O)Nc3ccc(F)cc3)c(=O)[nH]c2cc1OC | inactive
15 | COc1ccc(-c2nc3cc(NC(=O)Cc4ccc(OC)c(OC)c4)ccc3o2)cc1 | inactive
16 | COc1ccc2[nH]c(=O)c(CN(Cc3ccco3)Cc3nnnn3Cc3ccccc3)cc2c1 | inactive
17 | N#C/C(=C(/O)CSc1nnc(Cc2cccs2)n1C1CCCCC1)c1nc2ccccc2[nH]1 | 7.08 µM (active)
